Records with an inconclusive call do not appear. Calls of active or inactive are those of the source. Calls follow the shape of the dose curve; as a rule, active = well fitted curve in the direction sought with a large enough effect; inconclusive = small, poorly fitted or top-dose-only effect, or another doubt; inactive = no such curve, though single readings can be large; an effect the other way counts as inactive or inconclusive.

Assay [1] can be described thus: Quantitative High-Throughput drug screen in 47 multiple myeloma cell lines against the NCATS MIPE library collection: KHM11_PLB cell viability assay (AID 1918962). Also: nearly all actives have a fitted effect of over 35% in size. Also: potency is read from the fitted curve at half-maximal effect. A digest of the protocol: (§1)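 Viability readout: CellTiter-Glo luminescence following 5 min room-temperature incubation with reagent. Prior exposure: 48 h, 37C, humidified 5% CO2, 500 cells per well.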
Assay [2] is described as follows: Quantitative High-Throughput drug screen in 47 multiple myeloma cell lines against the NCATS MIPE library collection: JIM3_ECACC cell viability assay (AID 1918963; also: nearly all actives have a fitted effect of over 35% in size; also: potency is read from the fitted curve at half-maximal effect). Put shortly: as §1
Assay [3] can be described thus: Quantitative High-Throughput drug screen in 47 multiple myeloma cell lines against the NCATS MIPE library collection: JIM1_ECACC cell viability assay (AID 1918964). Put shortly: (§2)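 Primary qHTS used for cherry-picking: cells at 500/well, library compounds for 48 h (37C, 5% CO2), luminescent ATP assay.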
Assay [4] in a line: Quantitative High-Throughput drug screen in 47 multiple myeloma cell lines against the NCATS MIPE library collection: H1112_PLB cell viability assay (AID 1918967; also: nearly all actives have a fitted effect of over 30% in size; also: potency is read from the fitted curve at half-maximal effect). A digest of the protocol: as §2
The nature of assay [5]: Quantitative High-Throughput drug screen in 47 multiple myeloma cell lines against the NCATS MIPE library collection: KMS27_JCRB cell viability assay (AID 1918970). Also: nearly all actives have a fitted effect of over 30% in size. Also: potency is read from the fitted curve at half-maximal effect. The settings on record: KMS27 myeloma cells, CellTiter-Glo ATP viability, 48 h; viability (% of DMSO): at 45.8 µM (top of the series). A digest of the protocol:
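CellTiter-Glo luminescence after 48 h drug exposure at 37 °C; 500 cells/well, 1536-well format, pin-tool compound addition; DMSO = 100%, media-only = 0% viability.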
For orientation: Cellular ATP, detected with luciferase, serves as a proxy for viable cell number.

Assay [6] in a line: Quantitative High-Throughput drug screen in 47 multiple myeloma cell lines against the NCATS MIPE library collection: KMS12PE_JCRB cell viability assay (AID 1918972). Also: nearly all actives have a fitted effect of over 30% in size. Also: potency is read from the fitted curve at half-maximal effect. Put shortly: (§3)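 Approved and investigational drugs from MIPE 4.0 were added by pin tool to 500 cells per well. After 48 hours at 37C, ATP-based CellTiter-Glo luminescence indicated remaining viability.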
Assay [7] is described as follows: Quantitative High-Throughput drug screen in 47 multiple myeloma cell lines against the NCATS MIPE library collection: KMS20_JCRB cell viability assay (AID 1918973). Also: nearly all actives have a fitted effect of over 45% in size. Also: potency is read from the fitted curve at half-maximal effect. A digest of the protocol:
as §2

The nature of assay [8]: Quantitative High-Throughput drug screen in 47 multiple myeloma cell lines against the NCATS MIPE library collection: KMS26_JCRB cell viability assay (AID 1918975). Also: nearly all actives have a fitted effect of over 45% in size. Also: potency is read from the fitted curve at half-maximal effect. Put shortly:
(§4)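 Steps: seed 500 cells per well; pin-transfer MIPE 4.0 library; incubate 48 h at 37C, 5% CO2, humidified; add CellTiter-Glo, 5 min room temperature; read luminescence.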

Assay [9] can be described thus: Quantitative High-Throughput drug screen in 47 multiple myeloma cell lines against the NCATS MIPE library collection: NCIH929_DSMZ cell viability assay (AID 1918978). Also: nearly all actives have a fitted effect of over 35% in size. Also: potency is read from the fitted curve at half-maximal effect. A digest of the protocol:
(§5)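 MIPE 4.0 approved/investigational drugs; 500 cells/well; 48 h 37 °C humidified 5% CO2; CTG luminescence readout; DMSO = 100%, media = 0% viability.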

The nature of assay [10]: Quantitative High-Throughput drug screen in 47 multiple myeloma cell lines against the NCATS MIPE library collection: OCIMY1_PLB cell viability assay (AID 1918979). Also: nearly all actives have a fitted effect of over 35% in size. Also: potency is read from the fitted curve at half-maximal effect. A digest of the protocol:
as §5

The nature of assay [11]: Quantitative High-Throughput drug screen in 47 multiple myeloma cell lines against the NCATS MIPE library collection: MM1S_ATCC cell viability assay (AID 1918980). Also: nearly all actives have a fitted effect of over 45% in size. Also: potency is read from the fitted curve at half-maximal effect. Put shortly: as §5
The nature of assay [12]: Quantitative High-Throughput drug screen in 47 multiple myeloma cell lines against the NCATS MIPE library collection: MM1R_ATCC cell viability assay (AID 1918981). Also: nearly all actives have a fitted effect of over 35% in size. Also: potency is read from the fitted curve at half-maximal effect. A digest of the protocol:
as §5

Assay [13] can be described thus: Quantitative High-Throughput drug screen in 47 multiple myeloma cell lines against the NCATS MIPE library collection: INA6_PLB cell viability assay (AID 1918965; also: nearly all actives have a fitted effect of over 55% in size; also: potency is read from the fitted curve at half-maximal effect). Put shortly:
as §3

Assay [14] is described as follows: Quantitative High-Throughput drug screen in 47 multiple myeloma cell lines against the NCATS MIPE library collection: JJN3_DSMZ cell viability assay (AID 1918966; also: nearly all actives have a fitted effect of over 50% in size; also: potency is read from the fitted curve at half-maximal effect). A digest of the protocol: as §2
Assay [15] in a line: Quantitative High-Throughput drug screen in 47 multiple myeloma cell lines against the NCATS MIPE library collection: Karpas25_ECACC cell viability assay (AID 1918968; also: nearly all actives have a fitted effect of over 35% in size; also: potency is read from the fitted curve at half-maximal effect). Put shortly:
as §2

Assay [16] in a line: Quantitative High-Throughput drug screen in 47 multiple myeloma cell lines against the NCATS MIPE library collection: MMM1_PLB cell viability assay (AID 1918976). Also: nearly all actives have a fitted effect of over 35% in size. Also: potency is read from the fitted curve at half-maximal effect. Put shortly: as §5
The nature of assay [17]: Quantitative High-Throughput drug screen in 47 multiple myeloma cell lines against the NCATS MIPE library collection: MOLP8_DSMZ cell viability assay (AID 1918977). Also: nearly all actives have a fitted effect of over 45% in size. Also: potency is read from the fitted curve at half-maximal effect. Put shortly:
as §5

The nature of assay [18]: Quantitative High-Throughput drug screen in 47 multiple myeloma cell lines against the NCATS MIPE library collection: KMS12BM_JCRB cell viability assay (AID 1918971). Also: nearly all actives have a fitted effect of over 35% in size. Also: potency is read from the fitted curve at half-maximal effect. Put shortly: as §4
The nature of assay [19]: Quantitative High-Throughput drug screen in 47 multiple myeloma cell lines against the NCATS MIPE library collection: KMS21BM_JCRB cell viability assay (AID 1918974). Also: potency is read from the fitted curve at half-maximal effect. As to conditions: ATP luminescence, 48 h; viability: at 45.8 µM (top of the series). A digest of the protocol:
as §2

For the molecule `N[C@H]1CN(c2c(F)cc3c(=O)c(C(=O)O)cn(C4C[C@@H]4F)c3c2Cl)CC12CC2` (some centres not stated), the Potency result in assay [1], in assay [2], in assay [3], in assay [4], in assay [5] and in assay [6] was “inactive” throughout. Moreover, the Potency result in assay [7], in assay [9], in [10], in [11] and in [12] was “inactive” throughout. For the same molecule, the Potency in assay [8] is 16.6 µM (active).

For `O=C(Nc1cccc(Nc2ncc(Br)c(NCCc3cnc[nH]3)n2)c1)N1CCCC1`, the Potency in assay [1] is 1.18 µM (active); in assay [2], 6.62 µM (active); in assay [13] it was 0.743 µM (active); in assay [14] it was 11.8 µM (active); in assay [4], 9.35 µM (active); in assay [15] it was 5.9 µM (active). For the same molecule, the Potency in assay [7] is 5.9 µM (active); in assay [8] it was 10.5 µM (active); in assay [16] it was 18.7 µM (active); in [17], 6.62 µM (active); in assay [9] it was 7.43 µM (active); in assay [11], 18.7 µM (active). For the same molecule, the Potency in assay [12] was 14.8 µM (active). In addition, the Potency result in assay [5] was “inactive”.

Regarding `CN(C)CC[C@H](c1ccc(Cl)cc1)c1ccccn1`, the Potency result in assay [1], in [2], in assay [13], in [14], in assay [4] and in assay [15] was “inactive” throughout. Besides, the Potency result in [8] and in assay [9] was “inactive” throughout.

`C[C@@]12C[C@@]3(O)O[C@@H](O1)[C@]1(COC(=O)c4ccccc4)[C@@H]3C[C@@]12O[C@@H]1O[C@H](CO)[C@@H](O)[C@H](O)[C@@H]1O`: the Potency result in assay [1], in [2], in [3], in [4], in assay [15] and in [5] was “inactive” throughout. The Potency entry in [8] and in [9] was “inactive” throughout.

On to `NC(=O)c1cccc(-c2cccc(OC(=O)NC3CCCCC3)c2)c1`, for which the Potency result in assay [1], in assay [2], in assay [3], in [14], in assay [4] and in assay [6] was “inactive” in each case. In addition, the Potency entry in assay [7], in [17], in [9] and in assay [12] was “inactive” each time.

On to `CCc1ccc(C(=O)Nc2cc(CN3CCN(C)CC3)cc(C(F)(F)F)c2)cc1C#Cc1cnc2ccnn2c1`, for which the Potency in assay [1] was 9.35 µM (active); in assay [2], 7.43 µM (active); in [13], 4.69 µM (active); in [14] it was 20.9 µM (active); in assay [15] it was 8.33 µM (active); in assay [5] it was 5.9 µM (active). For the same molecule, the Potency is 5.26 µM (active) in assay [6]; 3.72 µM (active) in [7]; 16.6 µM (active) in [8]; 23.5 µM (active) in assay [16]; 18.7 µM (active) in assay [17]; 10.5 µM (active) in assay [9]. Further, the results for the Potency in [10], in [11] and in assay [12] were 16.6 µM (active), 16.6 µM (active) and 18.7 µM (active), respectively.

With `C=C1CCC2[C@](C)(CO)C(O)CC[C@]2(C)C1CC=C1C(=O)OCC1O` (some centres not stated), the Potency entry in assay [1], in assay [2], in assay [13], in [4], in assay [15] and in [6] was “inactive” in each case. Besides, the Potency result in [10] and in [11] was “inactive” in each case.

For the molecule `CC(=O)O[C@@]12CO[C@H]1C[C@H](O)[C@@]1(C)C(=O)[C@H](O)C3=C(C)[C@@H](OC(=O)C(O)[C@@H](NC(=O)OC(C)(C)C)c4ccccc4)C[C@@](O)([C@@H](OC(=O)c4ccccc4)[C@@H]21)C3(C)C` (some centres not stated), the Potency result in assay [1], in [2], in assay [3], in assay [14], in [4] and in assay [15] was “inactive” in each case. Besides, the Potency result in assay [5], in assay [17], in assay [9], in [10], in assay [11] and in [12] was “inactive” each time.

With `CN1C(C(=O)Nc2ccccn2)=C(O)c2sc(Cl)cc2S1(=O)=O`, the Potency in assay [1] is 3.32 µM (active); in assay [2], 3.72 µM (active); in assay [13], 2.64 µM (active); in assay [14], 3.72 µM (active); in [15], 2.64 µM (active); in assay [7], 2.09 µM (active). Also, the Potency was 14.8 µM (active) in [8]; 20.9 µM (active) in [16]; 1.66 µM (active) in [9]; 5.26 µM (active) in assay [11]; 18.7 µM (active) in assay [12]. Besides, the Potency result in assay [5] and in [6] was “inactive” throughout.

`COc1cc(C(C)C)c(Oc2cnc(NC(CO)CO)nc2N)cc1I`: the Potency result in assay [1], in assay [2], in assay [13], in assay [4], in assay [18] and in [17] was “inactive” throughout. Besides, the Potency result in assay [9] and in [10] was “inactive” each time. Moreover, the Potency was 18.7 µM (active) in [15]; 0.662 µM (active) in assay [19]; 2.64 µM (active) in assay [8]; 1.05 µM (active) in assay [11]; 2.64 µM (active) in [12].

Consider `N#CC(=C(N)Sc1ccc(N)cc1)c1ccccc1C(F)(F)F`, for which the Potency in [1] is 0.418 µM (active); in assay [2], 5.9 µM (active); in assay [13], 8.33 µM (active); in assay [15], 13.2 µM (active); in assay [18], 7.43 µM (active); in assay [7], 0.469 µM (active). Further, the results for the Potency in assay [9] and in assay [12] were 1.05 µM (active) and 14.8 µM (active), respectively. The Potency result in assay [5], in [6] and in [16] was “inactive” in each case.

With `N#CC(=C(O)c1ccc(Cl)cc1Cl)c1nc2cc(Cl)ccc2c(=O)[nH]1`, the Potency result in assay [1], in assay [2], in [13], in assay [5], in assay [18] and in assay [6] was “inactive” in each case. The Potency entry in [7], in [16], in assay [17], in assay [9], in assay [11] and in assay [12] was “inactive” throughout.

`C=CC1=C(C(=O)O)N2C(=O)[C@@H](NC(=O)C(=NO)c3csc(N)n3)[C@H]2SC1`: the Potency entry in assay [1], in assay [2], in assay [3], in assay [15], in [5] and in [18] was “inactive” in each case. Moreover, the Potency entry in assay [8], in [9], in assay [10], in assay [11] and in assay [12] was “inactive” each time.

On to `C[C@@H](Cc1cc2c(c(C(N)=O)c1)N(CCCO)CC2)NCCOc1ccccc1OCC(F)(F)F`, for which the Potency entry in assay [1], in assay [2], in [3], in [14], in assay [4] and in assay [5] was “inactive” each time. The Potency result in assay [8], in [17], in assay [9] and in assay [12] was “inactive” each time.

The record behind these values is PubChem BioAssay (NCATS).
